Assay results from PubChem BioAssay AID1159580 (chemical genetic matrix, 2015).
About 2,000 (36%) of roughly 5,500 compounds were called active. About 18% were inconclusive and are not listed. Rule as the data show it: active = normalized growth mostly below about 0.91 (no sharp cut-off); inconclusive = no clear call, values can overlap the other calls; inactive = mostly above about 0.92. The list shows a part of the results.

Assay: chemical genetic growth profiling, strain panel (AID 1159580);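 also: tested at 20 µM; growth read once vehicle control cultures reached saturation at 30 °C; 1 = growth at the plate median or of vehicle wells; lower values mean less growth of the strain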
Conditions: S. cerevisiae deletion strains, growth OD
[1] = locus YAL021C, strain ccr4, hits give low values
[2] = locus YAL026C, strain drs2, hits give low values
[3] = locus YAL030W, strain snc1, hits give low values
[4] = locus YBL061C, strain skt5, hits give low values
[5] = locus YBR009C, strain hhf1, hits give low values
[6] = locus YBR023C, strain chs3, hits give low values
[7] = locus YBR171W, strain sec66, hits give low values
[8] = locus YBR231C, strain swc5, hits give low values
[9] = locus YBR279W, strain paf1, hits give low values
[10] = locus YCL011C, strain gbp2, hits give low values
[11] = locus YCL016C, strain dcc1, hits give low values
[12] = locus YCL061C, strain MRC1, hits give low values
[13] = locus YCL069W, strain vba3, hits give low values
[14] = locus YCR088W, strain abp1, hits give low values
[15] = locus YDL005C, strain med2, hits give low values
[16] = locus YDL040C, strain nat1, hits give low values
[17] = locus YDR001C, strain nth1, hits give low values
[18] = locus YDR069C, strain doa4, hits give low values
[19] = locus YDR137W, strain rgp1, hits give low values
[20] = locus YDR159W, strain sac3, hits give low values
[21] = locus YDR297W, strain sur2, hits give low values
[22] = locus YDR334W, strain swr1, hits give low values
[23] = locus YDR335W, strain msn5, hits give low values
[24] = locus YDR392W, strain spt3, hits give low values
[25] = locus YEL003W, strain gim4, hits give low values
[26] = locus YEL037C, strain rad23, hits give low values
[27] = locus YEL061C, strain CIN8 (second series), hits give low values
[28] = locus YER015W, strain faa2, hits give low values
[29] = locus YER016W, strain bim1, hits give low values
[30] = locus YER111C, strain swi4, hits give low values
[31] = locus YER155C, strain BEM2 (second series), hits give low values
[32] = locus YFR010W, strain ubp6, hits give low values
[33] = locus YGL167C, strain pmr1, hits give low values
[34] = locus YGL173C, strain kem1, hits give low values
[35] = locus YGL227W, strain vid30, hits give low values
[36] = locus YGL240W, strain doc1, hits give low values
[37] = locus YGL253W, strain hxk2, hits give low values
[38] = locus YHR013C, strain ard1, hits give low values
[39] = locus YHR027C, strain rpn1, hits give low values
[40] = locus YHR030C, strain SLT2, hits give low values
[41] = locus YHR079C, strain IRE1, hits give low values
[42] = locus YHR142W, strain chs7, hits give low values
[43] = locus YJL092W, strain hpr5, hits give low values
[44] = locus YJL095W, strain BCK1 (second series), hits give low values
[45] = locus YJL095W, strain BCK1, hits give low values
[46] = locus YJL115W, strain asf1, hits give low values
[47] = locus YJL129C, strain trk1, hits give low values
[48] = locus YJL154C, strain vps35, hits give low values
[49] = locus YJL164C, strain tpk1, hits give low values
[50] = locus YJL166W, strain qcr8, hits give low values
[51] = locus YJL187C, strain SWE1, hits give low values
[52] = locus YJR066W, strain TOR1, hits give low values
[53] = locus YKL160W, strain elf1, hits give low values
[54] = locus YKR026C, strain gcn3, hits give low values
[55] = locus YKR091W, strain srl3, hits give low values
[56] = locus YLL001W, strain dnm1, hits give low values
[57] = locus YLL026W, hits give low values
[58] = locus YLL041C, strain sdh2, hits give low values
[59] = locus YLR027C, strain aat2, hits give low values
[60] = locus YLR113W, strain HOG1, hits give low values
[61] = locus YLR221C, strain rsa3, hits give low values
[62] = locus YLR258W, strain gsy2, hits give low values
[63] = locus YLR262C, strain YPT6 (second series), hits give low values
[64] = locus YLR320W, strain mms22, hits give low values
[65] = locus YLR342W, strain FKS1, hits give low values
[66] = locus YLR357W, strain rsc2, hits give low values
[67] = locus YLR370C, strain arc18, hits give low values
[68] = locus YLR384C, strain iki3, hits give low values
[69] = locus YML120C, strain ndi1, hits give low values
[70] = locus YMR058W, strain fet3, hits give low values
[71] = locus YMR125W, strain sto1, hits give low values
[72] = locus YMR129W, hits give low values
[73] = locus YMR205C, strain PFK2, hits give low values
[74] = locus YMR231W, strain pep5, hits give low values
[75] = locus YNL071W, strain lat1, hits give low values
[76] = locus YNL183C, strain NPR1, hits give low values
[77] = locus YNL209W, strain ssb2, hits give low values
[78] = locus YNL248C, strain rpa49, hits give low values
[79] = locus YNL322C, strain KRE1 (second series), hits give low values
[80] = locus YNR049C, strain mso1, hits give low values
[81] = locus YOR001W, strain rrp6, hits give low values
[82] = locus YOR070C, strain gyp1, hits give low values
[83] = locus YOR080W, strain dia2, hits give low values
[84] = locus YOR083W, strain WHI5, hits give low values
[85] = locus YOR106W, strain vam3, hits give low values
[86] = locus YOR231W, strain MKK1, hits give low values
[87] = locus YOR265W, strain rbl2, hits give low values
[88] = locus YOR270C, strain vph1, hits give low values
[89] = locus YOR290C, strain snf2, hits give low values
[90] = locus YPL051W, strain arl3, hits give low values
[91] = locus YPL078C, strain atp4, hits give low values
[92] = locus YPL106C, strain sse1, hits give low values
[93] = locus YPL240C, strain hsp82, hits give low values
[94] = locus YPL256C, strain CLN2, hits give low values

Measured: normalized growth

CCN1CCN(c2cc3c(cc2F)c(=O)c(C(=O)O)cn3C2CC2)CC1
inactive: [1] 1.04 | [2] 1.01 | [3] 1.01 | [4] 1.01 | [5] 1 | [6] 1.01 | [7] 1.02 | [8] 1.02 | [9] 1.01 | [10] 1.01 | [11] 0.997 | [12] 1.01 | [13] 1.01 | [14] 1.01 | [15] 1.02 | [16] 1.01 | [17] 1.01 | [18] 1 | [19] 0.969 | [20] 1.01 | locus YDR195W, strain ref2 1.04 | [21] 1.01 | [22] 1.02 | [23] 1.03 | [24] 1 | [25] 1.01 | [26] 1.01 | [27] 1.02 | [28] 1.01 | [29] 0.995 | [30] 1.02 | [31] 1.01 | [32] 1.01 | [33] 1.02 | [34] 1 | [35] 1.01 | [36] 0.997 | [37] 1.01 | [38] 1.04 | [39] 1.02 | [40] 0.992 | [41] 0.986 | [42] 1.02 | [43] 1.01 | [44] 1.02 | [45] 0.995 | [46] 0.989 | [47] 1.03 | [48] 1.02 | [49] 1.01 | [50] 1 | [51] 1.01 | [52] 0.962 | [53] 1 | [54] 1.01 | [55] 1 | [56] 1.02 | [57] 1 | [58] 1.01 | [59] 1.01 | [60] 1.03 | [61] 1.01 | [62] 1.01 | [63] 0.962 | [65] 1.02 | [66] 0.994 | [67] 1.02 | [68] 1 | [69] 1.01 | [70] 1.01 | [71] 1.02 | [72] 1.01 | [73] 1 | [74] 1.02 | [75] 1.02 | [76] 0.935 | [77] 1.03 | [78] 1.01 | [79] 1 | [80] 1.01 | [81] 1.01 | [82] 1.02 | [83] 0.992 | [84] 1.01 | [85] 0.994 | [86] 0.981 | [87] 1.01 | [88] 1.03 | [89] 0.957 | [90] 1.01 | [91] 1.02 | [92] 0.998 | [93] 1.01 | [94] 0.986
active: [64] 0.854

O=C(O)c1cn(-c2ccc(F)cc2)c2cc(N3CCNCC3)c(F)cc2c1=O
inactive: [1] 0.949 | [2] 0.975 | [3] 0.964 | [4] 0.981 | [5] 0.979 | [6] 0.966 | [7] 0.958 | [8] 0.967 | [9] 0.959 | [10] 0.975 | [11] 0.983 | [12] 0.969 | [13] 0.983 | [14] 0.982 | [15] 0.985 | [16] 0.979 | [17] 0.952 | [18] 0.94 | [19] 0.921 | [20] 0.96 | locus YDR195W, strain ref2 0.921 | [21] 0.981 | [22] 0.938 | [23] 0.949 | [24] 1.02 | [25] 0.96 | [26] 0.959 | [27] 0.97 | [28] 0.983 | [29] 0.967 | [30] 0.967 | [31] 0.919 | [32] 0.949 | [33] 0.941 | [34] 0.984 | [35] 0.954 | [36] 0.944 | [37] 0.993 | [38] 0.982 | [39] 0.976 | [40] 1.04 | [41] 1.03 | [42] 1.01 | [43] 0.974 | [44] 0.977 | [45] 0.976 | [46] 0.963 | [47] 0.992 | [48] 0.97 | [49] 0.993 | [50] 0.947 | [51] 0.979 | [52] 0.985 | [53] 0.989 | [54] 0.962 | [55] 0.979 | [56] 0.977 | [57] 0.967 | [58] 0.977 | [59] 0.982 | [60] 0.975 | [61] 0.992 | [62] 0.979 | [63] 0.951 | [64] 0.981 | [65] 0.96 | [66] 0.958 | [67] 0.948 | [68] 0.971 | [69] 0.972 | [70] 0.968 | [71] 0.967 | [72] 0.997 | [73] 0.995 | [74] 0.973 | [75] 0.991 | [76] 0.982 | [77] 0.972 | [78] 1.02 | [79] 0.966 | [80] 0.979 | [81] 0.952 | [82] 0.984 | [83] 0.945 | [84] 0.987 | [85] 0.962 | [86] 1.01 | [87] 0.974 | [88] 0.947 | [89] 0.965 | [90] 0.955 | [91] 0.972 | [92] 0.895 | [93] 0.996 | [94] 1.06
